# Bioassay records: PubChem BioAssay, National Center for Advancing Translational Sciences (NCATS)
# PNC inhibitor: blocks assembly of the perinucleolar compartment. 140,000 compounds, 3.1% hits. activity change (PNC), negative = inhibition, % at 10 µM. AID 2417. PC3M PTB-GFP, PNC prevalence imaging, 16 h; active compounds read low;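 active = readout at or below -70, meaning at least 70% loss of cells showing the perinucleolar compartment, a nuclear body marking cancer cells; inconclusive = readout between -30 and a set limit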;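 also: plate controls were DMSO wells for no effect and camptothecin positive control wells for full effect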
#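 Compounds are pinned in duplicate onto adhered PC3M cells stably expressing GFP-tagged PTB and incubated 16 h at 37 C. Cells are then fixed, nuclei stained with Hoechst, and PNC-positive cells counted.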
# IMPase Li cell: membrane-permeable IMPase blocker, potentiated with lithium; Potency, µM (doses to about 59.4 µM), inactives show at the top dose activity, negative = IMPase inhibition, usual class: inhibitors; 210,000 compounds, 0.35% hits; CHO-M1 cells, IP1 TR-FRET (IP-One), carbachol + lithium;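 also: IP1 builds up when IMPase is blocked and the TR-FRET signal falls; potency is read from the fitted curve at half-maximal effect; plate controls were basal vehicle for no effect and high inhibitor control for full effect; nearly all actives have a fitted effect of over 50% in size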
#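 IP1 accumulation measured by competitive TR-FRET in lysed CHO-M1 cells after 30 min compound exposure at 37C, with a small lithium addition to potentiate weak responses. Hill-equation AC50 from ratio and donor-channel data.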
# IMPase inh: IMPase inhibition in cells. P97697. CHO-M1 cells, IP1 accumulation, HTRF TR-FRET ratio. 120,000 tested, under 10 active. inhibition (IP1 accumulation), % at 46.1 µM; active = well fitted curve in the direction sought with a large enough effect in the signal ratio, not every such curve was filed as active; inconclusive = small, poorly fitted or top-dose-only effect, or a change in a side signal; inactive = no such curve, though single readings can be large or run the other way; the % refers to the signal ratio;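 also: cells stimulated with carbachol in lithium chloride buffer; plate controls were DMSO basal wells for no effect and reference inhibitor wells for full effect; higher means more IMPase inhibition seen as more IP1 and lower FRET ratio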
#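 CHO-M1, 2000 cells/well, cultured 16–30 h; cpd up to 46 uM; carbachol (50 uM solution, stimulation buffer w/ 50 mM LiCl, pH 7.4), 30 min 37C; IP-One TR-FRET, 10 min RT; Ex 320/Em 665, 620; Hill-fit AC50.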
# ALOX15B inhib: 15-hLO-2 (ALOX15B) enzyme inhibition | O15296 | purified 15hLO-2, xylenol orange hydroperoxide absorbance | 110,000 compounds, 0.56% hits | Potency, µM (highest dose often 57.1 µM), inactives show top-dose activity change, negative = inhibition, most hits filed as inhibitors; also: potency is read from the fitted curve at half-maximal effect; nearly all actives have a fitted effect of over 60% in size
# Target sequence (O15296 whole entry, looked up): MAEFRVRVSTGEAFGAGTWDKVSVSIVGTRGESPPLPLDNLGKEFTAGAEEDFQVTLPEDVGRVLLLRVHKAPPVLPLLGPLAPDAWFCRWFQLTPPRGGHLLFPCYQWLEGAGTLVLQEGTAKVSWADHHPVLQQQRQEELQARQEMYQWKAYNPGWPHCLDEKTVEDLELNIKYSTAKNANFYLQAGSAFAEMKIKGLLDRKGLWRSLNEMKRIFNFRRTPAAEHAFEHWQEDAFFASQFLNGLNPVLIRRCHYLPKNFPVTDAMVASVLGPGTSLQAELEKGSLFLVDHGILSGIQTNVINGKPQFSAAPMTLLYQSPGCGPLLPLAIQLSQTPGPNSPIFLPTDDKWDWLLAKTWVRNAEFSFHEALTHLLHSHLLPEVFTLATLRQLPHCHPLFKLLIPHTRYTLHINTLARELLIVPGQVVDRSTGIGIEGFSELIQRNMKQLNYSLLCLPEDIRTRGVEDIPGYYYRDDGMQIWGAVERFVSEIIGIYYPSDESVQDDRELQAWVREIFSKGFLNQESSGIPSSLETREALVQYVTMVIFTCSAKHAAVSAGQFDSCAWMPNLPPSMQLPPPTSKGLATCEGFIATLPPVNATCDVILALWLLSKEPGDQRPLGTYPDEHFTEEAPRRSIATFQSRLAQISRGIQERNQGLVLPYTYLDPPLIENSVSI
#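 Purified human 15hLO-2 (50 nM) preincubated 15 min with compound, then 45 uM arachidonic acid for 90 min at RT in 25 mM Hepes pH 7.5, 0.01% Triton X-100. Hydroperoxide detected by Fe-xylenol orange; 573/405 nm absorbance ratio.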
# 12-hLO inh: inhibitors of human 12-lipoxygenase (ALOX12); P18054; purified 12-hLO, xylenol orange hydroperoxide absorbance; Potency, µM (top dose mostly 57.1 µM), for the others: at the top dose activity change, negative = inhibition, actives largely listed as inhibitors; 150,000 compounds, 0.12% hits; AID 1452; also: potency is read from the fitted curve at half-maximal effect; nearly all actives have a fitted effect of over 55% in size
#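 Hydroperoxide formation by human 12-lipoxygenase from 40 uM arachidonic acid was followed colorimetrically via ferric-xylenol orange complex, using the 573/405 nm absorbance ratio. Enzyme concentration was 150 nM, with 30 min reaction at room temperature.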
# HPGD block: HPGD (human) dehydrogenase inhibition; purified HPGD, NADH fluorescence kinetic, PGE2 substrate; Potency, µM, for inactives: at the top dose activity change, negative = inhibition, actives largely listed as inhibitors; 150,000 compounds, 4.3% hits; AID 894; active = well fitted inhibition curve with a large enough effect, not every such curve was filed as active; inconclusive = small, poorly fitted or top-dose-only effect, or another doubt; inactive = no such curve, though single readings can be large or run the other way; also: potency is read from the fitted curve at half-maximal effect
#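 20 nM HPGD preincubated 15 min at room temperature with compound in 50 mM Tris-HCl pH 8, 0.01% Tween 20. Started with 1 mM NAD+ and 30 uM prostaglandin E2; NADH fluorescence (360/450 nm) read 5 times over 30-s intervals, last minus first.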
# An asterisk follows results filed as active; ? = inconclusive; . = no result given; [ ] = remark or other dose. The list is not random: actives were taken first. Their share in the collection is about 5.3%. Unless noted, calls follow the shape of the dose curve; as a rule, active = well fitted curve in the direction sought with a large enough effect; inconclusive = small, poorly fitted or top-dose-only effect, or another doubt; inactive = no such curve, though single readings can be large; an effect the other way counts as inactive or inconclusive. Unless noted, % is scaled to controls: 0 for no effect and ±100 for the full control effect.
SMILES,PNC inhibitor,IMPase Li cell,IMPase inh,ALOX15B inhib,12-hLO inh,HPGD block
CC(=O)NC1C(Oc2ccccc2C)OC2COC(c3ccco3)OC2C1O (configuration not stated),31,2%,.,.,-2%,-3%
S=c1[nH]nc(COc2ccccc2)n1/N=C/c1cccnc1,27,1%,.,.,1%,14µM*
CCOc1ccc2oc(C(=O)NCC(C)(C)CN(C)C)c(C)c2c1,.,-5%,.,.,.,.
COC(=O)c1cc(C(=O)Nc2ccc(S(=O)(=O)NC(C)(C)C)cc2)cc([N+](=O)[O-])c1,?,4%,.,.,6%,18µM*
Cc1cc(C)nc(NS(=O)(=O)c2ccc(NS(=O)(=O)c3ccccc3)cc2)n1,-14,-11%[38.3 µM],-1,-6%,3%,-7%
COc1ccc(N2CC(=O)N(c3ccc(OC)c(OC)c3)CC2=O)cc1OC,44,.,-1,-1%,-2%,.
O=C(CCCOc1ccc(Cl)cc1)N1CCCCC1,-8,23%[38.3 µM],21,2%,3%,1.6µM*
CCOCC(=O)Nc1nnc(COc2ccc(Cl)cc2)s1,-22,5%[38.3 µM],-4,-14%,-6%,11µM*
Cc1ccc(-n2c(=S)[nH]c3nc4c(cc3c2=O)COC(C)(C)C4)cc1,-20,2%,.,.,-3%,-1%
c1ccc(CCc2nn3c(-c4ccncc4)nnc3s2)cc1,?,10%[38.3 µM],2,2%[2.29 µM],15%,5µM*
CCOCCc1nnc(NC(=O)Cc2c(F)cccc2Cl)s1,.,16%,.,.,.,.
CC1CCCCC1NC(=O)c1ccc(CNc2c(N3CCCC3)c(=O)c2=O)cc1 (configuration not stated),?,26%[38.3 µM],-2,-7%,-1%,13µM*
COc1cccc(-c2nc(-c3ccc(NC(=O)Cc4ccccc4OC)cc3)no2)c1,?,23%[38.3 µM],9,3%,-5%,-24%
COc1cc(OC)c(NS(=O)(=O)c2ccc(Cl)c(C(=O)OC(C)C(=O)N3CCCC3)c2)cc1Cl (configuration not stated),64,-3%,.,.,-3%,1%
CCOc1ccc(C(=O)CCN2CCCCC2)cc1,-127*,16%[38.3 µM],0,-19%,-14%,?
Cc1cc(NC(=O)CCS(=O)(=O)c2nc(-c3ccccc3)cc(C(F)(F)F)n2)no1,34,37%[38.3 µM],9,-8%,-5%,?
O=S(=O)(NCc1csc(-c2ccccc2)n1)c1ccc(Cl)s1,94,3%,-16,.,-1%,18µM*
COc1ccc(C(C[N+](=O)[O-])c2c(-c3ccccc3)cc3ccccn23)c(OC)c1 (configuration not stated),?,61%[38.3 µM],14,-27%,?,22µM*
O=C(NCCc1ccc(Cl)cc1)c1nnc(Cc2ccc(F)cc2)o1,.,.,8,.,.,.
COC(=O)c1cccc(S(=O)(=O)N2CCC(NC(=O)Nc3cccc(F)c3)CC2)c1,-98*,.,14,-4%,-13%,.
CN(c1ccc(Cl)cc1)c1cc(=O)n(C)c2ccccc12,?,-18%[38.3 µM],-24,-9%,-20%,7.9µM*
COc1ccc(C2=C(N3CCN(c4cccc(C)c4C)CC3)c3ccccc3C2=O)cc1,.,.,16,.,.,.
Cc1[nH]n(-c2ncc(-c3ccc(Cl)cc3)s2)c(=O)c1C(c1ccc(Cl)cc1)C(C#N)C#N (configuration not stated),-26,2%,5,.,-9%,10µM*
O=C(NC(=S)Nc1ccccc1)c1cc(-c2ccccc2)nc2ccccc12,?,?,1,1%,-3%,20µM*
O=C(CC1CCCCC1)NCC1CCCO1 (configuration not stated),1,0%[38.3 µM],16,8%,-4%,14µM*
SMILES,PNC inhibitor,IMPase Li cell,IMPase inh,ALOX15B inhib,12-hLO inh,HPGD block
COc1ccccc1N1CCN(CC(=O)NCC2CCCO2)CC1 (configuration not stated),-119*,10%,10,.,-11%,7%
Cc1nnc(Sc2cc(C(=O)NCc3ccco3)c3ccccc3n2)s1,-11,4%[38.3 µM],4,7%,-7%,2.2µM*
O=C(C[n+]1cc(-c2ccccc2)n2c1CCC2)N1c2ccccc2Sc2ccccc21,-119*,33%,22,.,0%,1%
C=CCSC1=N/C(=C\c2cc(OCC)c(OC(C)=O)c([N+](=O)[O-])c2)C(=O)S1,-116*,0%,.,.,-22%,6.3µM*
CCc1n[nH]c(=S)n1/N=C/c1cc(Br)c(OC)cc1OC,154,0%,.,.,0%,7.9µM*
CCc1c(C(=O)Nc2ccccc2)c(C)[nH]c(=S)c1C#N,-3,?,-9,?,-27%,20µM*
N#Cc1c(N)n[nH]c1CCCN,-22,17%[38.3 µM],1,-3%,-2%,-8%
Cc1ccc(-n2c(=S)[nH]c3c(oc4ccccc43)c2=O)cc1C,69,.,?,.,-12%,.
Cc1ccc(NC(=O)COC(=O)c2ccn(C)n2)cc1,?,7%[38.3 µM],7,-4%,0%,-8%
CC(C)n1cc(/C=C2\NC(=O)N(c3cccc(Cl)c3)C2=O)c2ccccc21,55,24%[38.3 µM],-4,-24%,-6%,-19%
CCOc1ccc2[nH]cc(C(=O)NCCCN3CCOCC3)c(=O)c2c1,.,5%,.,.,.,.
CCOC(=O)N1CCC(N2CC34C=CC(O3)C(C(=O)O)C4C2=O)CC1 (configuration not stated),-108*,17%[38.3 µM],9,1%,-4%,-12%
O=C(Nc1nc(-c2ccc3ccccc3c2)cs1)C1CCN(S(=O)(=O)c2cccs2)CC1,-87*,-3%,.,.,4%,-9%
COc1ccc(S(=O)(=O)N2CCOCC2)cc1NC(=O)COC(=O)c1ccc(C)s1,.,31%,.,.,.,.
COc1cc(NC(=O)c2ccc(C(=O)Nc3cc(OC)c(Cl)cc3OC)cc2)c(OC)cc1Cl,.,.,-5,.,.,.
COc1ncc2nc(-c3cc(F)cc(F)c3)c(=O)n(C)c2n1,.,-2%,.,-7%,.,.
CN1CC(=O)N(CC(=O)N2CCC(Cc3ccccc3)CC2)C1=O,.,7%,.,.,.,.
COc1ccc(CCNC(=O)c2csc3c2CCCC3)cc1OC,.,12%,.,.,.,.
O=C(CCN1C(=O)c2ccccc2C1=O)Nn1cnnc1,34,3%[38.3 µM],2,-3%,-4%,-3%
Cc1ccc(S(=O)(=O)/N=C2/NC(=O)/C(=C/c3ccncc3)S2)cc1,47,1%,.,.,6%,14µM*
Cn1c2ccccc2c2cc(C(=O)NNS(=O)(=O)c3ccc(F)cc3)sc21,-88*,31%[38.3 µM],-8[1.84 µM],-5%[11.4 µM],0%,?
COCCN(Cc1cc2cc(C)cc(C)c2nc1Cl)C(=O)Nc1ccccc1,60,8%,14,10%,0%,-10%
COc1ccc(C(=O)/C(=C/c2cccs2)c2nc3ccccc3o2)cc1,68,41%[38.3 µM],17,-22%,-12%,35µM*
CCC1=C2CC[C@H]3C(=O)NC(=O)[C@H]3[C@H]2[C@@]2(C)C(=O)N(CC3CC3)C(=O)N2C1=O,.,-10%,.,-1%,2%,-8%
c1ccc2c(c1)ncn2Cc1nnc2sc(-c3ccc4c(c3)OCO4)nn12,1,2%[38.3 µM],-2,5%,-22%,?
